This is a sample that favours compounds with a hit; in the whole collection about 1.8% have one here.
VLA-4 inh: inhibition in a human VLA-4 binding assay; inhibition, % (about 7 µM as worked out from the volumes in the protocol); P13612; VLA-4 expressing cells, ligand binding flow cytometry; 330,000 tested, 0.2% active; in the data active means inhibition above about 50%
NRP1-CendR mod: modulators of CendR peptide binding to human neuropilin-1; inhibition, % at 25 µM; AID 602438; FAM-RPARPAR peptide binding to NRP-1, fluorescence polarization; 360,000 tested, 0.85% active;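 active means inhibition or corrected inhibition above about 18%, plus a signal ratio from 0.5 to 1.5, limit read from the data, passing the limit was not always enough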
A3A deaminase: blocks human APOBEC3A ssDNA deamination; P31941; AID 493011; recombinant A3A, FAM/TAMRA ssDNA deamination fluorescence; 330,000 tested, 0.41% active; inhibition, % at 20 µM;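 active means at least 40% inhibition at 20 µM here, with at most 30% in a related deaminase screen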;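 further: plate controls were A3A with DMSO for no effect and wells lacking A3A enzyme for full effect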
Target sequence (P31941 whole entry, looked up): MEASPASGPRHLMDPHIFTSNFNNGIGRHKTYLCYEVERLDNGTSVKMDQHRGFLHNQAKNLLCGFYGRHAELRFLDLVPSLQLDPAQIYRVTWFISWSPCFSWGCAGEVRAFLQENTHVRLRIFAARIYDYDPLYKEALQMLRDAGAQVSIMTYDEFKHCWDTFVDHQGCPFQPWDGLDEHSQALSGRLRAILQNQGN
A3G deaminase: inhibitors of human APOBEC3G DNA deaminase | Q9HC16 | recombinant A3G, ssDNA deamination FAM/TAMRA fluorescence | inhibition, % at 20 µM | 330,000 tested, 0.28% active | AID 493012;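 active means inhibition of at least 40% at 20 µM, with no more than 30% in the related APOBEC3A deaminase screen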;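 further: plate controls were DMSO wells with A3G for no effect and wells lacking A3G enzyme for full effect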
Target sequence (Q9HC16 whole entry, looked up): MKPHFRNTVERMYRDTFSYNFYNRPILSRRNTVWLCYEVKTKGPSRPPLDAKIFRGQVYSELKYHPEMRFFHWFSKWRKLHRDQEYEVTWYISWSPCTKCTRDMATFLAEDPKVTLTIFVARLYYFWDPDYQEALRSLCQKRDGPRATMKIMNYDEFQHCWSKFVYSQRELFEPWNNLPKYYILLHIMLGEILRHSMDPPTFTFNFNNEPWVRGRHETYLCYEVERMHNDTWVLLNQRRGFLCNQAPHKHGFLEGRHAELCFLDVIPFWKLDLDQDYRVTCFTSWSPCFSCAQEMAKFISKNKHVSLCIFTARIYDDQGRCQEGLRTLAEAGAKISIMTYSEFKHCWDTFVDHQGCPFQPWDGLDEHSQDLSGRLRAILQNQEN
MIN6 prolif: MIN6 beta-cell proliferation induction | proliferation, % at 10 µM | MIN6 cells proliferation, ATPlite luminescence, 48 h; cells starved in 0.2% serum; 100% = growth in 10% serum | 330,000 tested, 0.29% active | AID 2380;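 active means compounds whose signal lies at least 3.5 SD above the mean of all wells on their plate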;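 further: 0% = DMSO-treated cells in low-serum medium and 100% = 10% serum control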
* hit, by the source's call; x = not tested or not shown; ! = repeats disagree.

SMILES	VLA-4 inh	NRP1-CendR mod	A3A deaminase	A3G deaminase	MIN6 prolif
Cc1nc2c(c(C)nn2-c2ccccc2)c(C)c1CCC(=O)N1CCC2(CC1)OCCO2	7	51*	-4	8	-4
FC(F)=C(F)CCSc1ncn[nH]1	-2	7	0	-10	-1
CSc1ccccc1C(=O)C1CCCN(Cc2ccn[nH]2)C1 (stereo not drawn)	-7	-6	0	-3	0
CC1C(=O)OC2CCN3CC4OC4(COC(=O)C(C)(O)C1(C)O)C23 (stereo not drawn)	x	26*	x	x	x
CCN(CC)c1ccc(/C=C2/C(=O)NC(=O)N(Cc3ccco3)C2=O)cc1	-3	-139	65	36	-1
CC(=O)OC1C(O)C(C)OC(OC2C(OC(=O)C3CCC4C(C3)OC3(CC(OC(=O)/C=C/c5ccccc5)C(C)CO3)C43CO3)OC(C)C(O)C2OC(C)=O)C1O (stereo not drawn)	x	-8	x	x	x
O=c1c2ccccc2nc(-c2ccco2)n1-c1ccccn1	22	32*	-2	-5	-2
CCOC(=O)c1nsnc1NCCCl	7	22*	3	-8	-4
COC(=O)C1=C(c2ccc(Cl)c(C(F)(F)F)c2)C[C@@H]2CC[C@H]1N2C(=O)NCc1ccc2c(c1)OCO2	-2	2	-4	-2	-7
Cn1c(O)c(Cc2ccc(OCc3ccccc3)cc2)c(=O)n(C)c1=O	8	7	-5	-9	-3
CN(C)c1ccc([N+](=O)[O-])c([N+](=O)[O-])c1	x	29*	x	x	x
Cc1ccc(S(=O)(=O)N2Cc3cc(-c4ccccc4)ccc3-n3nncc3C2)cc1	x	6	x	x	x
C[C@]12CCC(=O)CC1CCC1C2CC[C@]2(C)C(OC(=O)CCC(=O)O)CCC12 (stereo partly drawn)	3	-2	1	-5	2
CC(C)[C@H]1C(=O)O[C@@H]2CCN3CC=C(COC(=O)[C@](C)(O)[C@]1(C)O)[C@H]23	16	12	-2	0	-4
CC(=O)c1ccc2c(c1)C1C(Cl)C(Sc3ccccc3[N+](=O)[O-])CC1C(C(=O)O)N2 (stereo not drawn)	11	31*	x	x	x
COC(=O)C1=C(c2ccc(Cl)c(C(F)(F)F)c2)C[C@@H]2CC[C@H]1N2C(=O)NCCNC(C)=O	12	24*	-2	-8	-5
CC1=C[C@@H]2c3cccc4[nH]cc(c34)C[C@H]2N(C)C1	-21	44*	16	32	-2
Cc1ccc(-n2c(O)c(C=Nc3ccc(S(N)(=O)=O)cc3)c(=O)[nH]c2=O)cc1	10	-4	-5	-9	-4
COC(=O)C1=C(c2ccc(C(C)=O)cc2)C[C@@H]2CC[C@H]1N2C(=O)NCc1ccc2c(c1)OCO2	-15	21*	0	1	1
CCn1nc(-c2cccs2)nc2c(=O)n(C)c(=O)nc1-2	x	30*	x	x	x
CCN(CC)CCO	22	6	-6	-9	6
NP(=O)(OCC(F)(F)F)Oc1ccc(Cl)cc1 (stereo not drawn)	21	4	-2	-5	0
CCC1CN1P(=O)(Oc1ccc(Cl)cc1)N1CC1CC (stereo not drawn)	x	34*	x	x	x
Cc1ccc(-c2cc(-c3ccccc3)cc(-c3ccccc3)[n+]2-c2ccccc2C(=O)O)cc1	17	26*	4	1	-8
COC(=O)C1=C(c2ccc(F)cc2OCc2ccccc2)C[C@@H]2CC[C@H]1N2C(=O)N1CCCC1	4	27*	1	-10	-6
SMILES	VLA-4 inh	NRP1-CendR mod	A3A deaminase	A3G deaminase	MIN6 prolif
c1ccc(CNC2=NCCS2)cc1	-5	21*	-5	-6	-2
COc1ccc(CN2C(=O)NC(=O)/C(=C\c3cc(OC)c(OC)c(OC)c3)C2=O)cc1	7	-14	0	-4	-2
O=C(O)c1cc[c]([Hg][Cl])cc1	-7	-10	97	92	-2
Cc1cc(Cl)ccc1OCC(=O)N1CCN(C)CC1	-7	23*	-13	-5	0
CCC(COC(=O)c1cc(OC)c(OC)c(OC)c1)(c1ccccc1)N(C)C (stereo not drawn)	-16	23*!	-2	-12	-2
O=P(O)(O)CN1CCNCCN(CP(=O)(O)O)CCNCC1	x	30*	x	x	x
CCCNC(=O)N1[C@H]2CC[C@@H]1C(C(=O)OC)=C(c1ccc(F)cc1F)C2	23	32*	-2	-5	-3
CC1NC(=O)NC(=O)C1Br (stereo not drawn)	x	36*	x	x	x
COc1cccc(NC2=NCCCS2)c1	-5	8	-3	-11	-3
Cc1ccc(C2(O)CCN3CCCCC32)cc1 (stereo not drawn)	-7	29*	2	1	4
Cc1ccccc1NC(=NCCCN1CC1)Nc1ccccc1C	x	40*	x	x	x
CCn1nc(/C=C/c2ccccc2)nc2c(=O)n(C)c(=O)nc1-2	x	27*	-3	-8	-5
CC(C)C1CN1CC(O)Cn1ccnc1[N+](=O)[O-] (stereo not drawn)	x	6	x	x	x
C[N+](C)(N)CCOC(=O)C(O)(c1ccccc1)C1CCCCC1 (stereo not drawn)	6	-6	-3	-13	-2
COC(=O)C1=C(c2cccc(C#N)c2)C[C@@H]2CC[C@H]1N2C(=O)NCCO	6	29*	2	-4	-1
CC[n+]1c(-c2ccccc2)c2cc(N)ccc2c2ccc(N)cc21	x	47*	x	x	x
CCC(=O)N1CC(=O)Nc2ccc(F)cc2C1c1ccc(F)cc1 (stereo not drawn)	3	-5	1	1	2
O=C1NC(=O)N(c2ccc3c(c2)OCO3)C(=O)/C1=C/c1ccc(N2CCCCC2)o1	-17	-11	7	6	0
CC(CC(C)(C)N1CC1)=NO	x	-12	x	x	x
Cc1cc(OC(=O)N(C)C)nc(SCc2c(Cl)cccc2Cl)n1	3	0	-5	-9	-5
C[C@]12CCC3C(CC[C@H]4C[C@@H](O)CC[C@]34C)C1C[C@@H](O)[C@]2(C)O (stereo partly drawn)	-3	28*	-2	-2	-2
C[N+]1(C)[C@@H]2CC(OC(=O)[C@H](CO)c3ccccc3)C[C@H]1[C@@H]1O[C@@H]12 (stereo partly drawn)	21	5	0	-1	4
Cc1cccc(-n2c(/C=C/c3ccccn3)nc3ccccc3c2=O)c1	4	12	-7	-8	1
CN1C[C@H](CO)C=C2c3cccc4[nH]cc(c34)C[C@H]21	-8	46*	6	32	-5
Cc1noc(C)c1CSCC(=O)Nc1ccc(C#N)c(Cl)c1	4	-12	0	-6	0
COc1cc2c(cc1OC)C13CCN4CC5=CCOC(CC(=O)O)C(C5CC41)C3N2 (stereo not drawn)	x	2	x	x	x

Screening data deposited in PubChem by several laboratories.
